Data on 40 molecules can be found in PubChem BioAssay AID602376 (Johns Hopkins Ion Channel Center, 2012).

Measured potencies and affinities stand elsewhere. Records with an inconclusive call do not appear. Activity calls are given as the source filed them.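 How the source made its calls: active means raises choline transporter activity at one or more tested doses and gives a fitted dose-response curve; inconclusive means no clear call, values can overlap the other calls; inactive means no choline transporter activation at any dose, or no curve.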

High affinity choline transporter 1 (Homo sapiens), sequence (Q9GZV3 whole entry, looked up): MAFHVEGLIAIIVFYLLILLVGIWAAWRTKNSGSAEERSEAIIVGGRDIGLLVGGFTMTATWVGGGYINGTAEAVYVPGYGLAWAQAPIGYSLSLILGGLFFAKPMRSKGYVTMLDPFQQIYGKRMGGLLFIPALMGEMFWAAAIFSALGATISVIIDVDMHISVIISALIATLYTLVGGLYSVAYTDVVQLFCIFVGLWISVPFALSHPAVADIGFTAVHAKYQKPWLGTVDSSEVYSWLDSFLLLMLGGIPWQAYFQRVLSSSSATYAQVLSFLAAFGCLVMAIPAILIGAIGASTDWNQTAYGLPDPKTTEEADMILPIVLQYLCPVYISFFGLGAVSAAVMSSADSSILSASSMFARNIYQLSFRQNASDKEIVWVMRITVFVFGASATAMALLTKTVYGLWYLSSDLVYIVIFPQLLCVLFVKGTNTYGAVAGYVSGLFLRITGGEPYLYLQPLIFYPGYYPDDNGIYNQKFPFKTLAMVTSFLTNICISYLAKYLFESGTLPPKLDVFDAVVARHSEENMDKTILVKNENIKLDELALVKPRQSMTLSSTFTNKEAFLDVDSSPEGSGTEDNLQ

This test has as its target High affinity choline transporter 1 (Homo sapiens) (UniProt Q9GZV3). Nature of the test: CHT activators, dose response, cell-based, 10-point CRC, membrane potential dye (AID 602376). The following applies: HEK293-CHT, choline-induced membrane potential dye, cells express CHT LV-AA mutant; series mostly up to 67 µM.
Consider `CCN1CCc2nc(NC(=O)C(c3ccccc3)c3ccccc3)sc2C1`, for which the molecule was called inactive.
The same measure for `O=C(c1ccco1)N(CCC(c1ccccc1)c1ccco1)Cc1ccccc1` (stereo not given): “inactive”; for `Cc1nnc(N2CCC(C(=O)N3CCCCC3)CC2)c2nn(-c3ccc(Cl)cc3)c(C)c12`: “inactive”; for `CCc1ccc(C(O)(CNCc2ccccc2)c2ccccc2)cc1` (stereo not given): “inactive”.
Consider `CCOC(=O)c1c(C)n(-c2ccccc2)c2ccc(OCCN(C)C)cc12`, for which the molecule was classed as inactive.
As for `O=C(Nc1cccc(Cl)c1N1CCOCC1)c1cc([N+](=O)[O-])ccc1N1CCOCC1`, the entry is “inactive”.
As for `COc1cccc(C(c2nnnn2CCc2ccccc2)N2CCN(c3ccccc3)CC2)c1OC` (stereo not given), the entry is “inactive”.
Turning to `CC(C)CN(C(=O)CSc1nnc(-c2cccs2)n1N)c1c(N)n(Cc2ccccc2)c(=O)[nH]c1=O`, the outcome was inactive.
As for `CCN1C(=NCc2ccccc2)N[C@@H](c2ccccc2)[C@H](C(=O)OC)[C@H]1C`, the entry is “inactive”.
Consider `C/C(=N\NC(=O)c1nnn(-c2nonc2N)c1CN1CCC(C)CC1)c1cccc(Br)c1`, for which the result was inactive.
Consider `CC(Sc1nnc(-c2ccc(Cl)cc2Cl)n1Cc1ccccc1)C(=O)Nc1nccs1` (stereo not given), for which the call was inactive.
The same measure for `COc1ccc(C(=O)CSc2nnc(CNC(=O)c3ccco3)n2C)cc1`: “inactive”; for `CCN1C(N(C)CCc2cccs2)=N[C@@H](c2ccccc2)C(C(=O)OC)=C1C`: “inactive”.
With `O=C(COC(=O)c1c2c(nc3ccccc13)CCCCC2)NCc1ccc2c(c1)OCO2`, the result was inactive.
For `COC(=O)CNC(c1ccccc1)c1cc(C)ccc1NC(=O)c1cccc(Cl)c1` (stereo not given), the molecule was classed as inactive.
As for `CCOC(=O)c1cc2c(=O)n3ccccc3nc2n(CC2CCCO2)c1=NC(=O)/C=C/c1ccccc1` (stereo not given), the entry is “inactive”; as for `Cc1cccc(Oc2nc(CN3CCOCC3)nc3sc4c(c23)CCCC4)c1`, “inactive”; as for `Cc1noc(C)c1CSc1nc2ccccc2c(=O)n1-c1ccccc1`, “inactive”.
The same measure for `Nc1sc(-c2ccccc2)n[n+]1Cc1cccc2cccnc12`: “inactive”; for `CN1CCN(Cc2nc3ccccc3c(=O)n2Cc2nc(-c3ccccc3F)cs2)CC1`: “inactive”; for `Cc1ccc(-c2c(C(=O)N(C)Cc3ccccc3)oc(=O)c3ccccc23)cc1`: “inactive”.
`COC(=O)c1sc(NC(=O)C(C)c2ccccc2)nc1C` (stereo not given): the result was inactive.
As for `CCc1ccc(OCC(=O)N/N=C/c2cc([N+](=O)[O-])ccc2N2CCOCC2)cc1`, the entry is “inactive”; as for `CCOC(=O)C1(Cc2ccccc2C(F)(F)F)CCN(Cc2ccon2)CC1`, “inactive”.
On to `CC(C)CCC(CCNCc1ccccn1)c1ccc(Cl)cc1` (stereo not given), for which the call was inactive.
The same measure for `CC1Cc2cc(S(=O)(=O)N3CCN(c4ccccc4F)CC3)ccc2N1C(=O)C1CC1` (stereo not given): “inactive”; for `Cc1cc(N2CCN(Cc3cn(C)nc3-c3ccccc3F)CC2)cc(C)n1`: “inactive”; for `O=C(NCC(c1ccco1)N1CCCC1)c1ccccc1Sc1ccc(C(F)(F)F)cc1[N+](=O)[O-]` (stereo not given): “inactive”.
For the molecule `COc1cc(-c2noc(C)c2C#Cc2ccccn2)cc(OC)c1OC`, the outcome was inactive.
The same measure for `CCc1cccc(C)c1NC(=O)CN(C)Cc1ccc(Br)cc1`: “inactive”.
For the molecule `CC(C)(C)n1nnnc1C(c1cccnc1)N1CCN(c2cccc(C(F)(F)F)c2)CC1` (stereo not given), the outcome was inactive.
In the case of `O=C1N(Cc2cccc(Cl)c2)C[C@@H]2C[C@@H](c3ccsc3)N3CCC[C@@]123`, the outcome was inactive.
With `Cc1cccc2c(=O)cc(C)n(CC(=O)N3CCOCC3)c12`, the molecule was called inactive.
`Cc1nc(N(C)Cc2ccccc2)c2c(C)c(C)sc2n1`: the outcome was inactive.
As for `CCOC(=O)C1(CCc2ccccc2)CCN(Cc2cc(OC)c(OC)cc2OC)CC1`, the entry is “inactive”; as for `Cc1cccc2cc3c(N)c(C(=O)N4CCc5ccccc54)sc3nc12`, “inactive”; as for `CCOc1ccc(S(=O)(=O)NCc2ccco2)c2ccccc12`, “inactive”.
As for `CC(C)C1Oc2ccccc2N(CC(=O)NC2CCCCC2)C1=O` (stereo not given), the entry is “inactive”; as for `CCOC(=O)C[C@H]1c2ccccc2S(=O)(=O)N1Cc1cccc(C(F)(F)F)c1`, “inactive”; as for `COc1ccc(-c2c3c(=O)n(C)c(=O)n(C)c3cn2C2CCCCC2)cc1`, “inactive”.
